Screen size: about 310,000 compounds; about 14,000 (4.5%) showed an effect of 50% or more. Effects have a minus sign here. The sample holds strong results, similar compounds and a random draw of the others, so the mix is not that of the screen.
Target: human ether-à-go-go-related gene (hERG) potassium channel (human, UniProt Q12809)
Experiment: primary screen, population patch clamp on CHO cells stably expressing hERG; higher = less effect of the substance
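Further: peak tail current of the secondary pulse compared with the same well before compound.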

Sequence of human ether-à-go-go-related gene (hERG) potassium channel (Q12809 whole entry, looked up): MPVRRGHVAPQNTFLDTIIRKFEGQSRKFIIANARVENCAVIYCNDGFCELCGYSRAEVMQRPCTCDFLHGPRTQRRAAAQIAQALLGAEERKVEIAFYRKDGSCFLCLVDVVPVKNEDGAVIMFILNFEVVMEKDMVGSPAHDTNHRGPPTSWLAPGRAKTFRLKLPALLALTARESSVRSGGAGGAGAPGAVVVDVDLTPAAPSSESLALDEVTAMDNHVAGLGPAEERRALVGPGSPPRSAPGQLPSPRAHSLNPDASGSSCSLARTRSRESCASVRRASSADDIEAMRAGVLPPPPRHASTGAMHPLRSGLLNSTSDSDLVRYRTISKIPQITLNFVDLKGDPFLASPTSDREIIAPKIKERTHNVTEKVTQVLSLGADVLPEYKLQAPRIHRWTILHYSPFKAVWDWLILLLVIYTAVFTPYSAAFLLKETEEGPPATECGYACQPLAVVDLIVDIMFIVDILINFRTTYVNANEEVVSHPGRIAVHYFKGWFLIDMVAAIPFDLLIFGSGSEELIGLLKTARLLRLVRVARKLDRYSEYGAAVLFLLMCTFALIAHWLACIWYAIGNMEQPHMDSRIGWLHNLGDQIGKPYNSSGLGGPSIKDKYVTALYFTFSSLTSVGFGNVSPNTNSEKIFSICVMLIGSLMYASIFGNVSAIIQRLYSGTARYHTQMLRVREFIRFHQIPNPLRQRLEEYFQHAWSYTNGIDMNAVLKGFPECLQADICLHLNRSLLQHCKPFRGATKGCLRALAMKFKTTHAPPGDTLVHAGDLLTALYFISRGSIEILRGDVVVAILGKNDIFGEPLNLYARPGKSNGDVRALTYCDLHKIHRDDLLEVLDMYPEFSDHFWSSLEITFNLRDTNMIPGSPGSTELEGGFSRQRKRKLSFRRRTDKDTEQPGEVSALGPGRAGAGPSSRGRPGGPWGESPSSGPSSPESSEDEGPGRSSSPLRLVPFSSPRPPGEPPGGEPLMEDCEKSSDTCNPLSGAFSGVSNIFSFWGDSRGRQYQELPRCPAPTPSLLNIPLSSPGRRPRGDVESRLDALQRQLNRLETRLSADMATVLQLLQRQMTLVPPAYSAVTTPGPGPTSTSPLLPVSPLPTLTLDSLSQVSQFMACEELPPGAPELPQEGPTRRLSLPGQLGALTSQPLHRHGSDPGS

| SMILES | hERG current change (%, negative = inhibition) at 10uM [%] |
| --- | --- |
| C=CCc1cc(Cl)ccc1OCCOCCN(C)C.O=C(O)C(=O)O | -51.5 |
| Cc1cccc(N2CCN(C(=O)C3CC(=O)N(C4CCCC4)C3)CC2)c1C (stereo not shown) | -57.9 |
| COc1ccc(C(=O)N2CCCC2=O)cc1 | 17 |
| CCc1ccc(S(=O)(=O)N2c3ccc(C)cc3C3CN(C)CCC32)cc1 (stereo not shown) | -60.4 |
| COc1ccc(OC)c(-c2csc(NC(=O)CSc3nnnn3C)n2)c1 | 4.17 |
| CCOC(=O)N1CCC(N(CCN(C)C)C(=S)Nc2cccc(SC)c2)CC1 | -11.6 |
| COc1ccc(CN2CCC(C(=O)N3CCN(c4ccccc4F)CC3)CC2)cc1OC | -37 |
| CS(=O)(=O)Nc1ccc(C2=NN(C(=O)c3ccco3)C(c3cccc(F)c3)C2)cc1 (stereo not shown) | -78.3 |
| CCn1ncc([C@@H]2C[C@H]3CN(Cc4ccccc4C)C(=O)[C@]34CCCN24)c1C | 17.7 |
| Cc1ccccc1C(=O)NC(C(N)=O)P(=O)(OC(C)C)OC(C)C (stereo not shown) | -55.2 |
| O=C(c1cc2ccccc2o1)N1CCCC1 | 10.8 |
| O=C(/C=C/c1ccccc1)OCc1cnc(Cl)s1 | -6.4 |
| O=S(=O)(NCCc1ccncc1)c1ccc(F)cc1 | 12 |
| O=C(Nc1c(C(=O)N2CCOCC2)cnn1-c1ccccc1)c1ccc(F)cc1 | 13.8 |
| O=C(Cn1cnc2c(cnn2-c2ccccc2)c1=O)Nc1cc(S(=O)(=O)N2CCOCC2)ccc1Cl | -32.2 |
| Cc1ccc2c(c1)N(CC(=O)N1CCCC1)C(=O)C(C)O2 (stereo not shown) | 19.4 |
| CSCCC(NC(=O)C12CC3CC(CC(C3)C1)C2)C(=O)OCC(=O)c1ccccc1 (stereo not shown) | 12.7 |
| COc1ccccc1N/C(N)=N/c1nc(C)cc(C)n1 | -32.9 |
| Cc1ccc(OCCCCN2CCCCC2)c(C)c1 | -24.6 |
| CC(C)CC(=O)Nc1c2c(nn1-c1cccc(Cl)c1)CS(=O)(=O)C2 | -40.8 |
| COc1ccc(CN(C)CC2CCCN(CCc3ccccc3C)C2)cc1O (stereo not shown) | -53.8 |
| COc1cc(-c2noc(C)c2C#Cc2nccn2C)cc(OC)c1OC | -53.4 |
| O=C(c1cc(COc2cccc(C(F)(F)F)c2)on1)N1CCSCC1 | -17 |
| Cc1cccc(NC(=O)c2c(O)c3ccccc3n(C)c2=O)c1 | 25.8 |

| SMILES | hERG current change (%, negative = inhibition) at 10uM [%] |
| --- | --- |
| CC1CCCCN1C(=O)c1c([N+](=O)[O-])cnn1C (stereo not shown) | 18.7 |
| Cc1cc(C(=O)N/N=C/c2cc(Br)c(Br)o2)n[nH]1 | 16 |
| CCN(CC)Cc1c(O)ccc2c(=O)c(-c3ccccc3)coc12.Cl | -1.91 |
| COc1ccc(N2CCN(C(=O)C3CCN(S(=O)(=O)c4cccs4)CC3)CC2)cc1 | -49.3 |
| Cc1ccc(OCCOc2ccc(Br)cc2)c([N+](=O)[O-])n1 | -6.68 |
| COc1ccccc1OCc1nnc(SCC(=O)NCc2ccco2)n1-c1ccccc1 | -9.19 |
| COC(=O)c1ccc(CN2CCCCC2)cc1 | 1.45 |
| CN(C)CCCNc1ncnc2sc(-c3ccccc3)cc12.O=C(O)C(=O)O | -60.2 |
| COc1cc(OC)c(OC)cc1CN(C)CC1CCCN(CCc2ccccc2F)C1 (stereo not shown) | -2.33 |
| O=C(O)CCSc1nnc(-c2ccccc2)n1-c1ccccc1 | -3.32 |
| Nc1nonc1-n1nnc(C(=O)N/N=C/c2cccc(Cl)c2)c1CN1CCCCCC1 | 18.4 |
| COc1ccc(CNCCc2ccc([N+](=O)[O-])cc2)c(OC)c1OC.O=C(O)C(=O)O | -68.9 |
| COc1cccc(C2=CC(=O)C[C@H](c3ccc(OC)c(OC)c3)C2)c1 | -40 |
| CCOCc1c(C(=O)NC2CCCCCC2)oc2ccccc12 | 8.56 |
| CCCCOC(=O)Nc1ccc(C(=O)OCCC)cc1 | -12.9 |
| COc1ccc(OCC(O)CN2CCN(c3ccccc3)CC2)cc1.Cl (stereo not shown) | -39.2 |
| CN(C)S(=O)(=O)N1CCC(Oc2ccc(C(=O)N3CCCCCCC3)cc2)CC1 | 10.9 |
| CC(C)Sc1ccc([N+](=O)[O-])cc1C(=O)Nc1ccncc1 | -11.7 |
| CC(C)(C)n1nnnc1C(c1cccc(C#N)c1)N1CCN2CCCC2C1 (stereo not shown) | 4.48 |
| NC(=O)C1CCCN(CC(O)COCc2ccc(Cl)cc2)C1.O=C(O)C(=O)O (stereo not shown) | -8.86 |
| CN(C)CC(CCCCC(CN(C)C)C(=O)c1ccccc1)C(=O)c1ccccc1 (stereo not shown) | 9.78 |
| C/C(=N\NC(=O)CN1CCN(S(=O)(=O)c2ccc(C)cc2)CC1)c1ccc(O)cc1 | -6.97 |
| C=CCn1c(O)c(C(C)=NCC2CCCO2)c(=O)[nH]c1=O (stereo not shown) | -6.3 |
| CCn1c(SCc2cccc(C)c2)nnc1-c1ccccc1 | -32.9 |

| SMILES | hERG current change (%, negative = inhibition) at 10uM [%] |
| --- | --- |
| COc1ccc(CC2(CO)CCN(CC3=CC[C@H]4C[C@@H]3C4(C)C)CC2)cc1 | -58.7 |
| O=C(CCCSc1nnc(-c2cccs2)n1CC1CCCO1)c1ccccc1 (stereo not shown) | -65.1 |
| O=C(NCc1ccccc1)c1ccc(CN2CCC(Cc3ccccc3)CC2)cc1 | -70.3 |
| NCCNc1ccc([N+](=O)[O-])c2cccnc12 | 1.29 |
| O=S(=O)(c1ccc2c(c1)OCCO2)N1CCC(c2nc3ccccc3[nH]2)CC1 | 3.43 |
| CCOC(=O)C1CCCN(C(=O)CCn2nnnc2CN2CCOCC2)C1 (stereo not shown) | 18.4 |
| CC(C)=C1C2CCC1C1C(=O)N(c3nccs3)C(=O)C21 (stereo not shown) | 33 |
| Cc1onc(-c2ccccc2Cl)c1C(=O)Nc1cccc(-c2cn3cccnc3n2)c1 | -24.8 |
| O=C1N(C2CCCC2)C[C@@H]2C[C@@H](c3cccn3-c3nccs3)N3CCC[C@@]123 | -66.6 |
| Cc1c(Cl)cccc1NC(=O)CN1CCC(NC(=O)C2CCCCC2)CC1 | -0.0286 |
| CN(C)CCCN(C(=O)c1ccc2c(c1)OCCO2)c1nc2ccc(Cl)cc2s1.Cl | -39.9 |
| Cc1nc2c(c(C)nn2-c2ccccc2)c(C)c1CCC(=O)Nc1ccc(CN2CCCC2)cc1 | -61 |
| COc1ccc(C(=O)NCc2nnc(SCCOc3ccccc3)n2C)cc1 | -15.5 |
| COC(=O)[C@@]1(Cc2ccc(OC)cc2)[C@H]2c3cc(C(=O)N4CCCC4)n(CCO)c3C[C@H]2CN1C(=O)c1ccccc1 | -34.9 |
| O=C(Nc1cccnc1)c1ccc(N2CCOCC2)c([N+](=O)[O-])c1 | 21.7 |
| O=C(C1CCN(S(=O)(=O)c2cccnc2)CC1)N1CCN(c2ccc(Cl)cc2)CC1 | -56.2 |
| O=C(c1ccc2c(c1)OCCO2)N1CCN(c2ncc(C(F)(F)F)cc2Cl)CC1 | -41.3 |
| Cc1cccc(C)c1-n1c(C)cc(/C=N/NC(N)=S)c1C | 15.6 |
| Cc1ccccc1C(=O)NCCCNC(=O)c1cnccn1 | 13.5 |
| O=C(NCCN1C(=O)S/C(=C/c2ccccc2)C1=O)C1CCCN1C(=O)c1cccs1 (stereo not shown) | -26.9 |
| Br.Clc1ccc(C2=CSC3=NCCN23)cc1Cl | -48.2 |
| Cc1oc(-c2cccc(Cl)c2)nc1CS(=O)(=O)CC(=O)NCc1ccco1 | -28.2 |
| COc1cc(NC(=O)COC(=O)CNC(=O)c2ccc(C)s2)cc(OC)c1 | 4.76 |
| Cc1ccc(SCCC(=O)NCc2ccncc2)cc1 | -61.9 |

| SMILES | hERG current change (%, negative = inhibition) at 10uM [%] |
| --- | --- |
| CSc1ccccc1C(=O)Nc1nc2ccccc2[nH]1 | 2.78 |
| COc1ccc(-c2csc(NCCc3nc4cc(Cl)c(N5CCCCC5)cc4n3CCOCCO)n2)cc1 | -10.4 |
| COc1ccc(CCNC(=S)Nc2cccc(C)c2)cc1 | -8.64 |
| CNC(=S)NNC(=O)c1cccn(Cc2ccccc2)c1=O | 19 |
| O=C(c1cc2ccccc2oc1=O)N(Cc1ccc2c(c1)OCO2)Cc1ccco1 | -59.3 |
| Cc1ccc(CSCCNC(=O)CN(c2cc(C)ccc2C)S(C)(=O)=O)cc1 | -23.5 |
| Cc1cccn2c(=O)c(C=NCc3ccccc3)c(NCCO)nc12 | 0.417 |
| N#C/C(=C/c1ccc(N2CCCCCC2)o1)c1ccc(Cl)cc1 | -3.68 |
| O=C(c1ccco1)N1CCN(CC(O)COc2ccc(Br)cc2)CC1 (stereo not shown) | -72.6 |
| CN(c1ccccc1)S(=O)(=O)c1cccc(NC(=O)c2ccc(=O)[nH]c2)c1 | -11.7 |
| CCCC[C@H](CN[C@@H](CNC)[C@H](C)CC)NCCC12CCC(CC1)C2 | 10.4 |
| CC[C@H](C)[C@@H](NC(=O)O[C@@H]1C(=O)c2cc(OC)ccc2O[C@H]1c1ccc(OC)c(Br)c1)C(=O)OC | -1.62 |
| COc1ccccc1C(=O)Nc1ccnn1C1CCN(CCC(C)c2ccc(C)o2)CC1 (stereo not shown) | -80.8 |
| CCC(=O)N1CCN(c2ccc(NC(=O)c3cc4ccccc4o3)cc2Cl)CC1 | -67.7 |
| CC(=O)c1cc(CC=C(C)C)c(O)cc1O | -3.51 |
| O=C(CC1C(=O)NCCN1C(=O)c1ccc([N+](=O)[O-])cc1)Nc1ccc(F)cc1 (stereo not shown) | -21.8 |
| COc1ccc(S(=O)(=O)N2CCCN(CC(=O)Nc3ccc4c(c3)OCO4)CC2)cc1 | -61.5 |
| CC(C)NC(=O)CSc1nnc(-c2ccc(C(C)(C)C)cc2)n1C | -7.38 |
| CCCn1c(-c2cc(OC)c(OC)c(OC)c2)nc2c1c(=O)[nH]c(=O)n2Cc1ccccc1 | 5.09 |
| COc1ccccc1NC(CC(=O)c1ccccc1)C(=O)OCC(=O)c1ccc(Br)cc1 (stereo not shown) | -3.81 |
| O=C1CCc2ccccc2N1 | 16.5 |
| Cc1cc(=O)n(CC(=O)Nc2cc(Cl)ccc2C)c(C(C)C)n1 | -1.59 |

From publication PMC4336329 (PLoS ONE, 2015)
